Laboratory results as given in PubChem BioAssay.
The source made the active and inactive calls.

Assays:
[1] = binders of probe aFSTL3 on microarray, primary screen, stem cell growth factor project, biochemical, small-molecule microarray, fluorescence 635/667 (AID 1064); conditions: higher = more signal;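 note: measures binding of the biotinylated anti-FSTL3 antibody to printed compounds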
[2] = binders from COS7 lysate, DM2A8 probe, primary screen, torsin A project, cell lysate, small-molecule microarray, fluorescence 635/667 (AID 1065); conditions: higher = more signal, COS7 lysate expressing mutant human TOR1A
[3] = binders of probe aFGF2 on microarray, primary screen, stem cell growth factor project, biochemical, small-molecule microarray, fluorescence 635/667 (AID 1067); conditions: higher = more signal;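 note: measures binding of biotinylated aFGF2 protein to printed compounds on slides; z-score merges feature fluorescence and signal-to-noise across triplicate slides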
[4] = binders of probe aFGF10 on microarray, primary screen, stem cell growth factor project, biochemical, small-molecule microarray, fluorescence 635/667 (AID 1071); conditions: higher = more signal;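 note: score merges 667 nm spot intensity and signal to noise from triplicate slides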
[5] = target: Neurogenic locus notch homolog protein 2 (Homo sapiens) (UniProt Q04721); assay: Notch2 binders on small-molecule microarrays, primary screen, biochemical, small-molecule microarray, 635 nm fluorescence, stem cell growth factors (AID 1073); conditions: Notch2 binding, higher = more signal
[6] = target: Pro-neuregulin-1, membrane-bound isoform (Homo sapiens) (UniProt Q02297); assay: NRG1 binders on small-molecule microarrays, primary screen, psychiatric disease protein project, biochemical, small-molecule microarray, fluorescence 635/667 (AID 1075); conditions: NRG1 binding, 635 nm fluorescence, higher = more signal;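 note: score combines 667 nm spot fluorescence with signal to noise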
[7] = test system: Neuregulin-1 EGF-like domain; assay: binders of neuregulin-1 EGF-like domain, primary screen, biochemical, small-molecule microarray, 635 nm fluorescence (AID 1081); conditions: small-molecule microarray binding, higher = more signal;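 note: binding of the protein to compounds printed on small-molecule microarray slides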
[8] = FRG1 promoter luciferase signal modulators, primary screen, FRG1 inhibition for FSHD, cell-based, C2C12 myotubes, firefly/Renilla luciferase, luminescence (AID 1084); conditions: higher = more signal, called active from +8 up or from −8 down
[9] = binders of probe aFST on microarray, primary screen, stem cell growth factor project, biochemical, small-molecule microarray, fluorescence 635/667 (AID 1086); conditions: higher = more signal;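 note: score merges 667 nm fluorescence with signal-to-noise of each printed compound spot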
[10] = binders of probe aHhip on microarray, primary screen, stem cell growth factor project, biochemical, small-molecule microarray, fluorescence 635/667 (AID 1087); conditions: higher = more signal;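 note: score merges spot fluorescence at 667nm with spot signal to noise ratio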
[11] = test system: PRMT1 (protein arginine N-methyltransferase 1); assay: PRMT1 binders on small-molecule microarrays, primary screen, biochemical, small-molecule microarray, 635 nm fluorescence (AID 1088); conditions: small-molecule microarray binding, higher = more signal;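 note: binding of Prmt1 protein to compounds spotted on small-molecule microarray slides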
[12] = yeast growth modulation, basal conditions, primary screen, YJM789 clinical isolate, OD600, 24 h (AID 1089);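 note: growth of clinical yeast isolate S. cerevisiae YJM 789 seeded 1000 cells per well; test concentration not given here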; conditions: S. cerevisiae YJM789 growth, higher = more signal, called active from +8 up or from −8 down
[13] = fission yeast growth modulation, primary screen, strain 972, OD600, 24 h, no modulator (AID 1090);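 note: basal condition with compound alone and no growth modifier present; test concentration not given here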; conditions: S. pombe 972 growth, higher = more signal, called active from +8 up or from −8 down
[14] = S. cerevisiae growth modulation with rapamycin, primary screen, strain BY4716, OD600, 96 h (AID 1091); conditions: higher = more signal, called active from +8 up or from −8 down; note: test concentration not given here
[15] = target: Torsin-1A-interacting protein 2 (Homo sapiens) (UniProt Q8NFQ8); assay: LULL1 binders on small-molecule microarray, primary screen, cell lysate, human LULL1 lysate, 635/667 nm fluorescence (AID 1092); conditions: hLULL1 lysate binding, 635 nm fluorescence, higher = more signal;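 note: probe is lysate of COS7 cells overexpressing human LULL1; score merges per-feature 667 nm fluorescence with signal-to-noise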
[16] = E. coli growth modulation, two-sided OD650, primary screen, E. coli filamentation project, strain DRC41, 24 h (AID 1093); conditions: OD650, 24 h, higher = more signal, called active from +8 up or from −8 down;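 note: MC1000 strain lacking acrAB efflux and sulA so SOS filamentation is blocked; test concentration not given here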
[17] = small-molecule microarray binders of probe aLefty2, primary screen, biochemical, biotinylated probe, 635/667 nm fluorescence (AID 1094); conditions: higher = more signal;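 note: score merges spot fluorescence near 667 nm with spot signal-to-noise ratio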
[18] = test system: Noggin (protein binding on small-molecule microarray); assay: Noggin binders on small-molecule microarray, primary screen, biochemical, 635/667 nm fluorescence (AID 1095); conditions: 635 nm fluorescence, higher = more signal;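 note: score merges 667 nm feature fluorescence with signal to noise over triplicate slides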
[19] = target: Neurogenic locus notch homolog protein 3 (Homo sapiens) (UniProt Q9UM47); assay: NOTCH3 binders on small-molecule microarray, primary screen, biochemical, 635/667 nm fluorescence (AID 1096); conditions: NOTCH3 binding, 635 nm fluorescence, higher = more signal
[20] = small-molecule microarray binders of probe aEGFR, primary screen, biochemical, biotinylated probe, 635/667 nm fluorescence (AID 1097); conditions: higher = more signal;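 note: probe is a biotinylated anti-EGFR antibody binding compounds printed on slides; score combines fluorescence near 667 nm and signal to noise of each spot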

Sequence of Neurogenic locus notch homolog protein 2 (Homo sapiens) (Q04721 whole entry, looked up, canonical isoform): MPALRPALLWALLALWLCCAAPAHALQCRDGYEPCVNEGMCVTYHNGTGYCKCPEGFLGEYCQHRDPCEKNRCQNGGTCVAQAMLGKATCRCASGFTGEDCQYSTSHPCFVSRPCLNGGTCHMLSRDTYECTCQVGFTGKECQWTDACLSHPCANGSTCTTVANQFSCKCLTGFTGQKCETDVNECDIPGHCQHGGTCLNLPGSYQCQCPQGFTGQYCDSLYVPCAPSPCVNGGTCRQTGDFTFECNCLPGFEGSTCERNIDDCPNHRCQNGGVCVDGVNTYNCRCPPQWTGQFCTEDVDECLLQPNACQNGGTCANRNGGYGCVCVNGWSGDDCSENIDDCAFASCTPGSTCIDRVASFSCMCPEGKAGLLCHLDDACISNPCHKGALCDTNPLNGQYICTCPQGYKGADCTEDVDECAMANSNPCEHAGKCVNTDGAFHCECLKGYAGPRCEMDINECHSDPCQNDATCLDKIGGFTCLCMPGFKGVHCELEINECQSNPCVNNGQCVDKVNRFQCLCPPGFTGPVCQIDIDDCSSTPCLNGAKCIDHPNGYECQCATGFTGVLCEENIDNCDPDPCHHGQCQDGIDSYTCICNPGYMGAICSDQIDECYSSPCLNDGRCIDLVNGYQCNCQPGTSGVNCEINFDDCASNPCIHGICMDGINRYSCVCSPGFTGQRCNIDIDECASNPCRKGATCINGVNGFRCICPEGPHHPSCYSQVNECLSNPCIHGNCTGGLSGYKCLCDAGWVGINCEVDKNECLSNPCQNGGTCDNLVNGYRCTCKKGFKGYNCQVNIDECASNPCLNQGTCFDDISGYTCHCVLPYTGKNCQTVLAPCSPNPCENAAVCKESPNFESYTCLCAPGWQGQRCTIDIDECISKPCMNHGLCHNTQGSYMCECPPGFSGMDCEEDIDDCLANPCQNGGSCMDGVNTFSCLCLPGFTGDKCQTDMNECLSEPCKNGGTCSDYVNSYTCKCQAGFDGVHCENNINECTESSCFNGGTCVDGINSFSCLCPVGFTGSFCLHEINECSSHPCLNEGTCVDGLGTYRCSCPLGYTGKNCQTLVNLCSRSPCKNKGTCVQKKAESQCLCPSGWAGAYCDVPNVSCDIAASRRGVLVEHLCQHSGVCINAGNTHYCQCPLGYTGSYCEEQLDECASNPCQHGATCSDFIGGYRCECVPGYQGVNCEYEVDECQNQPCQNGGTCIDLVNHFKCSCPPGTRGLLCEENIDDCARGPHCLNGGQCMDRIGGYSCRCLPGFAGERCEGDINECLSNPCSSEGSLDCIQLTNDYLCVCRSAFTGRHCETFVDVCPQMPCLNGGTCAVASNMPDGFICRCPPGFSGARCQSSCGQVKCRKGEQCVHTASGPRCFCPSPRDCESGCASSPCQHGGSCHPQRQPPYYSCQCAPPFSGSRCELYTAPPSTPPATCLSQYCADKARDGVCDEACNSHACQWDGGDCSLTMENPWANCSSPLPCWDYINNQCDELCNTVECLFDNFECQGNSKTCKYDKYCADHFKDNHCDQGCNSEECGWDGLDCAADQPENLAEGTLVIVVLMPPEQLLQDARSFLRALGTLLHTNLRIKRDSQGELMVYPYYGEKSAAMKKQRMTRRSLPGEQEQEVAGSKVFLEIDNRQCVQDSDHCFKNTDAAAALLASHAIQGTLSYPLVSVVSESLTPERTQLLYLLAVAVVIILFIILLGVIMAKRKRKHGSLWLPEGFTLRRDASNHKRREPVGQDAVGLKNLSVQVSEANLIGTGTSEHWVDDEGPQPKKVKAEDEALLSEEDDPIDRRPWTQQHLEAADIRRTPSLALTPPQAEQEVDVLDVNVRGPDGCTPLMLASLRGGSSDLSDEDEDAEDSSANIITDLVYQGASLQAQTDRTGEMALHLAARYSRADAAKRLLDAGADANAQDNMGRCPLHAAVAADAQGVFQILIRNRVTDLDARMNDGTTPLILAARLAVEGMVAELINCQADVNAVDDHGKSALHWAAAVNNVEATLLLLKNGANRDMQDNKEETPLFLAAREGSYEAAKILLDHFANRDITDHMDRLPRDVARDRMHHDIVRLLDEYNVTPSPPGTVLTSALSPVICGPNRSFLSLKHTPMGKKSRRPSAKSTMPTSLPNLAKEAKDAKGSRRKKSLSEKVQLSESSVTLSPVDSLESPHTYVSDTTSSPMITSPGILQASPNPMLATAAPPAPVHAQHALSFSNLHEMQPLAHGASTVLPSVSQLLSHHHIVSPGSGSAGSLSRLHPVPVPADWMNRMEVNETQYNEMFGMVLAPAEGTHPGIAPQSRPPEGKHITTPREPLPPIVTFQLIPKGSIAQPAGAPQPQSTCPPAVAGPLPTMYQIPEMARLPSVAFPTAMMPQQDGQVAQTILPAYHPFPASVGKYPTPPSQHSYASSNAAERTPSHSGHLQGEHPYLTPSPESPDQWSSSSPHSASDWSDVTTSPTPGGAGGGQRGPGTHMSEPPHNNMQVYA
Sequence of Pro-neuregulin-1, membrane-bound isoform (Homo sapiens) (Q02297 whole entry, looked up, the tested form may be a part, canonical isoform): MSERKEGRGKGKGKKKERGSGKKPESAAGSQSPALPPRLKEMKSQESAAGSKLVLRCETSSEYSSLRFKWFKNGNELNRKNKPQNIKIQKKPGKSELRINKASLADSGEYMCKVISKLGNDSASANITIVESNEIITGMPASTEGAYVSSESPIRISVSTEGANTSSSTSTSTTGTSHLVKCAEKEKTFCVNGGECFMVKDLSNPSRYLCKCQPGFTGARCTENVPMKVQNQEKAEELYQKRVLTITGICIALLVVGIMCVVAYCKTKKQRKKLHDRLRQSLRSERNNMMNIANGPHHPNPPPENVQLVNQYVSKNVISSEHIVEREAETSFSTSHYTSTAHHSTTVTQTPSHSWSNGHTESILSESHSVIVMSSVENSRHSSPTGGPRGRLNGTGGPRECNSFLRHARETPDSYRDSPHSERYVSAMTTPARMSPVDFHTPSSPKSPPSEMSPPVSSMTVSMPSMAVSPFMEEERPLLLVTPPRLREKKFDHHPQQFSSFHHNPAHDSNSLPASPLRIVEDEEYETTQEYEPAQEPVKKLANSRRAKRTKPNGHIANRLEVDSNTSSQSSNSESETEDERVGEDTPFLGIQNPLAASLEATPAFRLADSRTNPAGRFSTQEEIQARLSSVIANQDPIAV
Sequence of Torsin-1A-interacting protein 2 (Homo sapiens) (Q8NFQ8 whole entry, looked up): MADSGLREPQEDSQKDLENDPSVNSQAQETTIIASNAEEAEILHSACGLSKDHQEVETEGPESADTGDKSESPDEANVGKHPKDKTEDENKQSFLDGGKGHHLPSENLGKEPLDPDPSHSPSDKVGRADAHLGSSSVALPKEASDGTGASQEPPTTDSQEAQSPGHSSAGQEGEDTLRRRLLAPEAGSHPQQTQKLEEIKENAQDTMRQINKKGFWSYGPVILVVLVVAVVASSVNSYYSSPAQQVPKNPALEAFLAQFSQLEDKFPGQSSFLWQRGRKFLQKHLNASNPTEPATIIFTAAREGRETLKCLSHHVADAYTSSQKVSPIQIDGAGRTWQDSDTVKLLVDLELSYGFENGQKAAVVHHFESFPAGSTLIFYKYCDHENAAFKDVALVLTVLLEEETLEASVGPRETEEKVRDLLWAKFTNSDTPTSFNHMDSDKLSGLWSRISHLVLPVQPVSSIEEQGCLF

Row | SMILES | composite z-score [1] | composite z-score [2] | composite z-score [3] | composite z-score [4] | composite z-score [5] | composite z-score [6] | composite z-score [7] | z-score [8] | composite z-score [9] | composite z-score [10] | composite z-score [11] | z-score [12] | z-score [13] | z-score [14] | composite z-score [15] | z-score [16] | composite z-score [17] | composite z-score [18] | composite z-score [19] | composite z-score [20]
1 | C=CCC(OC(C)=O)[C@@H]1[C@@H](N(Cc2cccc3ccccc23)C(=O)c2ccc(-c3ccccc3)cc2)c2cc(OCCCO)ccc2N1C(=O)Cc1ccc(OC)cc1 (stereo not given in full) | -0.184 | 0.419 | -0.061 | 0.151 | -0.131 | 0.0521 | 0.138 | 0.61 (inactive) | -0.0107 | -0.0618 | 0.341 | -0.715 (inactive) | -0.445 (inactive) | -1.03 (inactive) | 0.792 | 0.457 (inactive) | -0.0491 | 0.0231 | 0.0343 | -0.0415
2 | O=C1[C@H]2C=C(Br)[C@H](C[C@@H]2OCCCCO)[C@@]12CO2 | -0.441 | -0.199 | -0.116 | 0.0593 | 0.0769 | -0.434 | -0.0036 | -0.636 (inactive) | -0.241 | -0.0237 | -0.162 | 0.176 (inactive) | -0.248 (inactive) | 0.93 (inactive) | -0.99 | -1.03 (inactive) | -0.0778 | -0.0486 | 0.221 | -0.0409
3 | C=CCN1C(=O)[C@]2(O[C@H](CCO)[C@@H]([Si](C)(C)c3ccc(OC)cc3)[C@@H]2C)c2cc(N3C(=O)c4cccc5cccc3c45)ccc21 | -0.0848 | 0.326 | -0.1 | 0.607 | 0.322 | 0.828 | 1.2 | -2.66 (inactive) | -0.17 | -0.236 | 1.46 | 3.36 (inactive) | 2.8 (inactive) | 36.8 (active) | 2.01 | 0.577 (inactive) | -0.172 | 1.69 | 1.07 | -0.137
4 | COC(=O)[C@@]1(Cc2ccc(F)cc2)[C@H]2c3cc(C(=O)N4CCCC4)n(Cc4ccc(C)o4)c3C[C@H]2CN1C(=O)c1ccccc1 | 0.285 | 0.145 | 0.157 | 0.883 | 1.53 | 0.714 | 1.14 | 1.62 (inactive) | 1.29 | 0.2 | 0.812 | -0.849 (inactive) | -0.0545 (inactive) | 0.0836 (inactive) | 2.88 | -0.673 (inactive) | 0.381 | 1.2 | 0.556 | 0.277
5 | N#Cc1ccc(NN2C(C(O)c3c(F)cccc3Cl)C=CC3C(=O)N(c4ccccc4)C(=O)C32)cc1 (stereo not given) | 0.394 | 0.187 | 0.199 | 0.63 | 1.69 | 1.97 | 0.456 | -1.14 (inactive) | 1.18 | 0.0053 | 1.19 | 0.432 (inactive) | 1.62 (inactive) | 2.48 (inactive) | 3.53 | -0.62 (inactive) | 0.222 | -0.109 | 1.06 | -0.244
6 | NC(=O)[C@@H]1[C@H]2C(=O)O[C@H](c3ccccc3)[C@H](c3ccccc3)N2[C@H](c2ccc(O)cc2)[C@@]12C(=O)Nc1ccc(C#CC3(O)CCCCCC3)cc12 | 0.372 | 0.167 | 0.0075 | 0.244 | 0.0065 | 0.959 | 1.42 | 0.854 (inactive) | -0.0686 | -0.0645 | 0.454 | 0.505 (inactive) | -0.133 (inactive) | 0.639 (inactive) | 2.14 | -0.441 (inactive) | -0.072 | -0.6 | -0.395 | -0.178
7 | [N-]=[N+]=Nc1ccccc1C[C@]1(C(N)=O)N=C(c2ccc(OCCCO)cc2)O[C@H]1c1ccccc1 | 0.235 | 0.327 | 0.0931 | 0.373 | 0.361 | 1.82 | 1.22 | -3.01 (inactive) | 0.85 | -0.0237 | 0.203 | 0.515 (inactive) | 0.248 (inactive) | 0.143 (inactive) | 3.19 | 0.104 (inactive) | -0.0893 | -0.194 | 0.444 | -0.115
8 | CN(C)CCCC[C@@H]1NC(=O)[C@H]2C[C@@H](C(=O)NCCCCCNC(=O)CS)[C@@H](c3cccc(OCCO)c3)N2C1=O | -0.23 | 0.411 | -0.0785 | -0.0727 | -0.21 | 0.727 | 1.27 | 0.498 (inactive) | 0.0184 | -0.305 | 1.18 | -1.14 (inactive) | -1.3 (inactive) | -0.296 (inactive) | 2.79 | -0.328 (inactive) | 0.0144 | 1.54 | 0.534 | -0.136
9 | COc1ccc([C@H]2C[C@H]3C(Br)=C[C@@H]2C(=O)[C@]32CO2)cc1 | 0.203 | 0.133 | -0.083 | -0.126 | -0.239 | -0.152 | -0.577 | 1.96 (inactive) | 0.0125 | -0.0618 | -0.431 | 0.29 (inactive) | -3.66 (inactive) | -0.417 (inactive) | -0.807 | 1.7 (inactive) | -0.0561 | 0.101 | -0.282 | -0.217
